{"source": "the supplement of paper PMC8728848", "assay_in_all_cases": "glycan array binding signal (z-score within array); higher = stronger binding", "settings_in_all_cases": "glycan notation: IUPAC condensed, linker removed", "key": {"[1]": {"molecular_target": "Fuc(a1-2)Gal(b1-3)GalNAc(b1-3)Gal(a1-4)Gal(b1-4)Glc", "summary_of_the_method": "(§1)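 Glycan array data came from 3228 arrays in the Consortium for Functional Glycomics database, and only arrays with an available protein sequence were kept. Glycan names were put into IUPAC-condensed notation, and columns mapping to the same glycan were averaged. The binding signal is a within-array Z-score, averaged across arrays of one protein sequence run at different concentrations or buffers and across linkers. A negative Z-score can be read as non-binding.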"}, "[2]": {"molecular_target": "Fuc(a1-2)Gal(b1-4)GlcNAc", "summary_of_the_method": "as §1"}, "[3]": {"molecular_target": "Fuc(a1-2)Gal(b1-4)GlcNAc(b1-3)Gal(b1-4)GlcNAc", "summary_of_the_method": "as §1"}, "[4]": {"molecular_target": "Fuc(a1-2)[Gal(a1-3)]Gal(b1-4)Glc", "summary_of_the_method": "as §1"}, "[5]": {"molecular_target": "Fuc(a1-2)[Gal(a1-4)]Gal(b1-4)GlcNAc", "summary_of_the_method": "as §1"}, "[6]": {"molecular_target": "Fuc(a1-2)[GalNAc(a1-3)]Gal(b1-4)GlcNAc", "summary_of_the_method": "as §1"}, "[7]": {"molecular_target": "Fuc(a1-3)[Gal(b1-4)]GlcNAc(b1-2)Man(a1-6)[Gal(b1-4)GlcNAc(b1-2)Man(a1-3)]Man(b1-4)GlcNAc(b1-4)GlcNAc", "summary_of_the_method": "as §1"}, "[8]": {"molecular_target": "Fuc(a1-3)[Gal3S(b1-4)]GlcNAc6S", "summary_of_the_method": "as §1"}, "[9]": {"molecular_target": "Gal(b1-3)Gal(b1-4)GlcNAc", "summary_of_the_method": "as §1"}, "[10]": {"molecular_target": "Gal(b1-4)Glc6S", "summary_of_the_method": "as §1"}, "[11]": {"molecular_target": "Gal(b1-4)GlcNAc(b1-2)Man(a1-3)[Gal(b1-4)GlcNAc(b1-2)Man(a1-6)]Man(b1-4)GlcNAc(b1-4)GlcNAc", "summary_of_the_method": "as §1"}, "[12]": {"molecular_target": "Gal(b1-4)GlcNAc(b1-3)[Gal(b1-4)GlcNAc(b1-6)]Gal(b1-4)GlcNAc", "summary_of_the_method": "as §1"}, "[13]": {"molecular_target": "Gal(b1-4)GlcNAc(b1-6)[Gal(b1-3)]GalNAc", "summary_of_the_method": "as §1"}, "[14]": {"molecular_target": "Gal3S(b1-4)[Fuc(a1-3)]Glc", "summary_of_the_method": "as §1"}, "[15]": {"molecular_target": "Gal3S6S(b1-4)GlcNAc6S", "summary_of_the_method": "as §1"}, "[16]": {"molecular_target": "GlcNAc(b1-3)GalNAc", "summary_of_the_method": "as §1"}, "[17]": {"molecular_target": "GlcNAc(b1-3)[GlcNAc(b1-4)][GlcNAc(b1-6)]GlcNAc", "summary_of_the_method": "as §1"}, "[18]": {"molecular_target": "Man(a1-2)Man(a1-3)[Man(a1-2)Man(a1-6)]Man", "summary_of_the_method": "as §1"}, "[19]": {"molecular_target": "Neu5Ac(a2-3)Gal(b1-4)GlcNAc(b1-3)Gal(b1-4)[Fuc(a1-3)]GlcNAc", "summary_of_the_method": "as §1"}, "[20]": {"molecular_target": "Neu5Ac(a2-8)Neu5Ac(a2-8)Neu5Ac", "summary_of_the_method": "as §1"}}, "note": "About 410 targets per protein were measured; listed, in parts, are those with the strongest signals and a random draw of the rest."}
{"binder": "MCI4 (Toxoplasma gondii), Q9XZH7 (protein) MRASLPVHLVVCTQLSAVWFGVAKAHGGHRLEPHVPGFLQGFTDITPAGDDVSANVTSSEPAKLDLSCVHSDNKGSRAPTIGEPVPDVSLEQCAAQCKAVDGCTHFTYNDDSKMCHVKEGKPDLYDLTGGKTASRSCDRSCFEQHVSYEGAPDVMTAMVTSQSADCQAACAADPSCEIFTYNEHDQKCTFKGRGFSAFKERGVLGVTSGPKQFCDEGGKLTQEEMEDQISGCIQLSDVGSMTADLEEPMEADSVGACMERCRCDGRCTHFTFNDNTRMCYLKGDKMQLYSSPGDRTGPKSCDSSCFSNGVSYVDDPATDVETVFEISHPIYCQVICAANPLCTVFQWYASEAKCVVKRKGFYKHRKTGVTGVTVGPREFCDFGGSIRDREEADAVGSDDGLNAEATMANSPDFHDEVECVHTGNIGSKAQTIGEVKRASSLSECRARCQAEKECSHYTYNVKSGLCYPKRGKPQFYKYLGDMTGSRTCDTSCLRRGVDYSQGPEVGKPWYSTLPTDCQVACDAEDACLVFTWDSATSRCYLIGSGFSAHRRNDVDGVVSGPYTFCDNGENLQVLEAKDTE", "values": [{"measurement": "glycan array binding signal (z-score)", "setting": "[1]", "value": -0.22}, {"measurement": "glycan array binding signal (z-score)", "setting": "[2]", "value": -0.204}, {"measurement": "glycan array binding signal (z-score)", "setting": "[3]", "value": -0.214}, {"measurement": "glycan array binding signal (z-score)", "setting": "[4]", "value": -0.206}, {"measurement": "glycan array binding signal (z-score)", "setting": "[5]", "value": -0.203}, {"measurement": "glycan array binding signal (z-score)", "setting": "[6]", "value": -0.21}, {"measurement": "glycan array binding signal (z-score)", "setting": "[7]", "value": -0.201}, {"measurement": "glycan array binding signal (z-score)", "setting": "[8]", "value": -0.225}, {"measurement": "glycan array binding signal (z-score)", "setting": "[9]", "value": 5.93}, {"measurement": "glycan array binding signal (z-score)", "setting": "[10]", "value": 5.04}, {"measurement": "glycan array binding signal (z-score)", "setting": "[11]", "value": 4.68}, {"measurement": "glycan array binding signal (z-score)", "setting": "[12]", "value": 7.5}, {"measurement": "glycan array binding signal (z-score)", "setting": "[13]", "value": 5.16}, {"measurement": "glycan array binding signal (z-score)", "setting": "[14]", "value": -0.213}, {"measurement": "glycan array binding signal (z-score)", "setting": "[15]", "value": -0.228}, {"measurement": "glycan array binding signal (z-score)", "setting": "[16]", "value": -0.203}, {"measurement": "glycan array binding signal (z-score)", "setting": "[17]", "value": -0.202}, {"measurement": "glycan array binding signal (z-score)", "setting": "[18]", "value": -0.213}, {"measurement": "glycan array binding signal (z-score)", "setting": "[19]", "value": -0.217}, {"measurement": "glycan array binding signal (z-score)", "setting": "[20]", "value": -0.217}]}
